Data: the supplement of paper PMC3545927
This is one part of the list. The true hit rate is not given.

Target: furin, P09958
Experiment: furin cleavage Z-score vs untreated control; higher = more cleavage, active = 3.5 or more, inactive = 1 or less, 8 variable residues between constant flanks
Outline: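 Magnetic beads held 8-mer peptides by the N-terminus, each fused to a cDNA oligonucleotide, and purified furin was added for 7.5, 15 or 30 min. Released DNA was sequenced after PCR adapter tagging. The cleavage Z-score is the log count relative to furin-free reactions, lowess-adjusted and divided by median absolute deviation.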
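Also: purified furin at 1:10 enzyme:substrate in 50 mM HEPES pH 7.5.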

Chain of furin, P09958 (P09958 whole entry): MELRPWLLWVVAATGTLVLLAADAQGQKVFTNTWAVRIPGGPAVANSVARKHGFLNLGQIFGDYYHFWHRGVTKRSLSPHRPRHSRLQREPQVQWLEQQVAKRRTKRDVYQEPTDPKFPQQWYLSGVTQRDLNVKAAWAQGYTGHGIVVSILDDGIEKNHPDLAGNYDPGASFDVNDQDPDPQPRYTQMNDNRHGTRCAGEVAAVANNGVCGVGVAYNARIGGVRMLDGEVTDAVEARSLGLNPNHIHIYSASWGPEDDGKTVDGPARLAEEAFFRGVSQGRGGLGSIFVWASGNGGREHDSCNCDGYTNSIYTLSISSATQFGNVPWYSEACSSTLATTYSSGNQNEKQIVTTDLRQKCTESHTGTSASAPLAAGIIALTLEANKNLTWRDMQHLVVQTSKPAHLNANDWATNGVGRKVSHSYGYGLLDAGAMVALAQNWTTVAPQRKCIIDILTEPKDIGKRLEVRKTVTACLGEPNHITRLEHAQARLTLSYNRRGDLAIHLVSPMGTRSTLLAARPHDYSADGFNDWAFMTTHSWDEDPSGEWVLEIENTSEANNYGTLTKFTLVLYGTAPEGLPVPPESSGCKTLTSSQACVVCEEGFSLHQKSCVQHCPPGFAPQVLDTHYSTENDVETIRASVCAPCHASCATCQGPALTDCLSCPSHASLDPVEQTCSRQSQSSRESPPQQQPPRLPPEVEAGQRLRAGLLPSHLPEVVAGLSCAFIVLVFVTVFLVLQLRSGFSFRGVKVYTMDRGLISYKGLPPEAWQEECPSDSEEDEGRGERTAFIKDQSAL

CALVAFKIMSAGNASASA [HC1092]
furin cleavage Z-score (7.5 min): -0.725 (inactive)
furin cleavage Z-score (15 min): -0.454 (inactive)
furin cleavage Z-score (30 min): -0.368 (inactive)

CASSSRRRRSAGNASASA [FS-1286]
furin cleavage Z-score (7.5 min): 9.8 (active)
furin cleavage Z-score (15 min): 8.59 (active)
furin cleavage Z-score (30 min): 7.58 (active)

CASSSRRSRSAGNASASA [FS-1615]
furin cleavage Z-score (7.5 min): 7.43 (active)
furin cleavage Z-score (15 min): 8.67 (active)
furin cleavage Z-score (30 min): 6.73 (active)

CAAPSRRSRSAGNASASA [FS-216]
furin cleavage Z-score (7.5 min): 9.21 (active)
furin cleavage Z-score (15 min): 8.84 (active)
furin cleavage Z-score (30 min): 7.91 (active)

CASSREKRRSAGNASASA [FS-1285]
furin cleavage Z-score (7.5 min): 0.453 (inactive)
furin cleavage Z-score (15 min): 0.575 (inactive)
furin cleavage Z-score (30 min): 2.39

CAKHSRRRRSAGNASASA [FS-174]
furin cleavage Z-score (7.5 min): 10.9 (active)
furin cleavage Z-score (15 min): 10.7 (active)
furin cleavage Z-score (30 min): 6.68 (active)

CAMEECSRHLAGNASASA [HC1733]
furin cleavage Z-score (7.5 min): 0.727 (inactive)
furin cleavage Z-score (15 min): 0.671 (inactive)
furin cleavage Z-score (30 min): 1.88

CAALTGTYVYAGNASASA [HC632]
furin cleavage Z-score (7.5 min): 1.19
furin cleavage Z-score (15 min): -0.31 (inactive)
furin cleavage Z-score (30 min): -0.691 (inactive)

CAKPDYEPPVAGNASASA [HC1312]
furin cleavage Z-score (7.5 min): 0.808 (inactive)
furin cleavage Z-score (15 min): -0.123 (inactive)
furin cleavage Z-score (30 min): 0.46 (inactive)

CAEVPCHYPSAGNASASA [HC2369]
furin cleavage Z-score (7.5 min): 0.223 (inactive)
furin cleavage Z-score (15 min): 1.34
furin cleavage Z-score (30 min): 1.34

CAVVWCSMSYAGNASASA [HC2028]
furin cleavage Z-score (7.5 min): 0.181 (inactive)
furin cleavage Z-score (15 min): 0.241 (inactive)
furin cleavage Z-score (30 min): 0.133 (inactive)

CAVQYLYGVGAGNASASA [HC510]
furin cleavage Z-score (7.5 min): -0.596 (inactive)
furin cleavage Z-score (15 min): -1.07 (inactive)
furin cleavage Z-score (30 min): -0.127 (inactive)

CANEECSQHLAGNASASA [HC1681]
furin cleavage Z-score (7.5 min): 0.726 (inactive)
furin cleavage Z-score (15 min): 1.58
furin cleavage Z-score (30 min): -0.0685 (inactive)

CATTPCSMSWAGNASASA [HC1886]
furin cleavage Z-score (7.5 min): 0.125 (inactive)
furin cleavage Z-score (15 min): 0.0823 (inactive)
furin cleavage Z-score (30 min): 0.51 (inactive)

CAGSSRLDRSAGNASASA [FS-1208]
furin cleavage Z-score (7.5 min): 1.21
furin cleavage Z-score (15 min): 1.38
furin cleavage Z-score (30 min): 0.97 (inactive)

CAAPVRRDRSAGNASASA [FS-977]
furin cleavage Z-score (7.5 min): 6.44 (active)
furin cleavage Z-score (15 min): 6.02 (active)
furin cleavage Z-score (30 min): 5.28 (active)

CADLEDRDRSAGNASASA [HC487]
furin cleavage Z-score (7.5 min): -0.326 (inactive)
furin cleavage Z-score (15 min): -1.64 (inactive)
furin cleavage Z-score (30 min): -1.38 (inactive)

CASDFRRRRSAGNASASA [FS-868]
furin cleavage Z-score (7.5 min): 9.07 (active)
furin cleavage Z-score (15 min): 7.71 (active)
furin cleavage Z-score (30 min): 7.52 (active)

CAGSSRRRRSAGNASASA [FS-1334]
furin cleavage Z-score (7.5 min): 9.7 (active)
furin cleavage Z-score (15 min): 10.8 (active)
furin cleavage Z-score (30 min): 6.42 (active)

CAFSSREERSAGNASASA [FS-589]
furin cleavage Z-score (7.5 min): -0.625 (inactive)
furin cleavage Z-score (15 min): -0.927 (inactive)
furin cleavage Z-score (30 min): -2.43 (inactive)

CAGSSREVRSAGNASASA [FS-29]
furin cleavage Z-score (7.5 min): 2.81
furin cleavage Z-score (15 min): 4.54 (active)
furin cleavage Z-score (30 min): 4.54 (active)

CALEQALDCEAGNASASA [HC1590]
furin cleavage Z-score (7.5 min): -1.94 (inactive)
furin cleavage Z-score (15 min): 0.416 (inactive)
furin cleavage Z-score (30 min): -0.45 (inactive)

CAGLVPRGSAAGNASASA [TR1]
furin cleavage Z-score (7.5 min): 0.366 (inactive)
furin cleavage Z-score (15 min): -0.466 (inactive)
furin cleavage Z-score (30 min): -0.254 (inactive)

CAMEEQSQHLAGNASASA [HC19]
furin cleavage Z-score (7.5 min): 0.113 (inactive)
furin cleavage Z-score (15 min): 0.699 (inactive)
furin cleavage Z-score (30 min): 0.674 (inactive)

CAAIPLEVIKAGNASASA [HC850]
furin cleavage Z-score (7.5 min): -0.209 (inactive)
furin cleavage Z-score (15 min): 0.792 (inactive)
furin cleavage Z-score (30 min): -0.386 (inactive)

CANQLRVKRSAGNASASA [FS-554]
furin cleavage Z-score (7.5 min): 5.48 (active)
furin cleavage Z-score (15 min): 5 (active)
furin cleavage Z-score (30 min): 3.97 (active)

CAPSRRVKRSAGNASASA [FS-1149]
furin cleavage Z-score (7.5 min): 8.11 (active)
furin cleavage Z-score (15 min): 7.59 (active)
furin cleavage Z-score (30 min): 5 (active)

CAGFRRFKRSAGNASASA [FS-240]
furin cleavage Z-score (7.5 min): 8.1 (active)
furin cleavage Z-score (15 min): 5.19 (active)
furin cleavage Z-score (30 min): 7.05 (active)

CALQRRVKRSAGNASASA [FS-1463]
furin cleavage Z-score (7.5 min): 3.17
furin cleavage Z-score (15 min): 3.78 (active)
furin cleavage Z-score (30 min): 1.92

CAPTHYVPESAGNASASA [HC1126]
furin cleavage Z-score (7.5 min): 1.82
furin cleavage Z-score (15 min): -1.79 (inactive)
furin cleavage Z-score (30 min): 0.876 (inactive)

CALQRRKKKGAGNASASA [FS-1643]
furin cleavage Z-score (7.5 min): -0.863 (inactive)
furin cleavage Z-score (15 min): -0.718 (inactive)
furin cleavage Z-score (30 min): 0.433 (inactive)

CAGFRRSMDQAGNASASA [FS-2860]
furin cleavage Z-score (7.5 min): -0.496 (inactive)
furin cleavage Z-score (15 min): -0.187 (inactive)
furin cleavage Z-score (30 min): 0.074 (inactive)

CAEVVTSAWVAGNASASA [HC2203]
furin cleavage Z-score (7.5 min): -1.33 (inactive)
furin cleavage Z-score (15 min): -0.0621 (inactive)
furin cleavage Z-score (30 min): -0.753 (inactive)

CASTTSRSACAGNASASA [HC1390]
furin cleavage Z-score (7.5 min): 0.133 (inactive)
furin cleavage Z-score (15 min): -0.0614 (inactive)
furin cleavage Z-score (30 min): -0.754 (inactive)

CALAGLSTLPAGNASASA [HC1048]
furin cleavage Z-score (7.5 min): 0.519 (inactive)
furin cleavage Z-score (15 min): 1.63
furin cleavage Z-score (30 min): 0.445 (inactive)

CALKATCTANAGNASASA [HC1266]
furin cleavage Z-score (7.5 min): 0.615 (inactive)
furin cleavage Z-score (15 min): 2.96
furin cleavage Z-score (30 min): 1.42

CACWRRMKRSAGNASASA [FS-1113]
furin cleavage Z-score (7.5 min): 9.77 (active)
furin cleavage Z-score (15 min): 10.5 (active)
furin cleavage Z-score (30 min): 7.93 (active)

CAKLFRVKRSAGNASASA [FS-1220]
furin cleavage Z-score (7.5 min): 11.7 (active)
furin cleavage Z-score (15 min): 10.7 (active)
furin cleavage Z-score (30 min): 8.14 (active)

CARTGKVKRSAGNASASA [FS-497]
furin cleavage Z-score (7.5 min): 10.7 (active)
furin cleavage Z-score (15 min): 9.35 (active)
furin cleavage Z-score (30 min): 8.07 (active)

CAECYDAGCAAGNASASA [HC920]
furin cleavage Z-score (7.5 min): -0.745 (inactive)
furin cleavage Z-score (15 min): 0.00773 (inactive)
furin cleavage Z-score (30 min): -0.466 (inactive)

CAGCPLPPPKAGNASASA [HC1317]
furin cleavage Z-score (7.5 min): 0.693 (inactive)
furin cleavage Z-score (15 min): -0.374 (inactive)
furin cleavage Z-score (30 min): -0.0504 (inactive)

CAVVPRGVNLAGNASASA [TR7]
furin cleavage Z-score (7.5 min): 1.05
furin cleavage Z-score (15 min): -0.803 (inactive)
furin cleavage Z-score (30 min): 1.14

CAMEERSQHLAGNASASA [HC10]
furin cleavage Z-score (7.5 min): -0.0717 (inactive)
furin cleavage Z-score (15 min): -0.428 (inactive)
furin cleavage Z-score (30 min): 1.49
